From the supplement of paper PMC10338343
± gives the standard deviation.

tested on: EfPiwi piRISC loaded with piRNA #1 (26 nt); test: pre-steady-state target cleavage rate (min^-1); auxiliary factor: 500 nM Ephydatia muelleri Gtsf1; guide: piRNA #1 5'p-UGAGGUAGUAGGUUGUAUAGUAUCCA; MIWI and MILI are mouse PIWI proteins and EfPiwi is from a freshwater sponge; tags in brackets are library labels; higher = faster piRNA-guided slicing of the target
Procedure, shortened: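 The pre-steady-state cleavage rate was obtained by Cleave-'n-Seq with a burst-and-steady-state fit. A transcribed, DNA-blocked target RNA library (0.1 nM) was mixed with 1 nM active affinity-purified piRISC carrying one synthetic guide, with or without 500 nM GTSF1 partner protein, in HEPES–potassium acetate buffer at 33 °C for 0–8 or 0–960 min. Uncleaved targets were sequenced and normalised to depth and to weakly complementary targets, with three trials pooled and k3 capped at 0.0001 min^-1.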

GGAGUGGAUACUAUACAACCUAGAUCCUCA and GGAGACCUUGACUAUACAACCUACUACCUCA are within error of each other in “pre-steady-state target cleavage rate” value: 0.00311 ± 0.0016 for the first, 0.00922 ± 0.0051 for the second.

Compared with GGAGACCUAUGAAUACAACCUACAUGCUCA, GGAGACCAUACUAUACACACCUACUACCUCA is higher in “pre-steady-state target cleavage rate” value: < 0.0001 for the first, 0.00511 ± 0.0031 for the second.

GGAGUGGAUACUAUACAACCUACUGACCUCA and GGAGAGGAUACUAUACAACCUACUACAUCA are within error of each other in “pre-steady-state target cleavage rate” value: 0.00401 ± 0.0014 for the first, 0.00573 ± 0.0027 for the second.

GGAGUCGAUACUAUACUACCUACUACCUCA and GGAGUGGAUACUAUACAACCUUCUACGUCA are within error of each other in “pre-steady-state target cleavage rate” value: 0.00591 ± 0.0029 for the first, 0.00426 ± 0.0016 for the second.

GGAGAGGAUAGCUAUACAACCUACUACCUCA and GGAGACCAUACUACACAACCUACUACCUCA are within error of each other in “pre-steady-state target cleavage rate” value: 0.0146 ± 0.0073 for the first, 0.0182 ± 0.0078 for the second.

GGAGACCUAUGUAGUACAACCUACUACCUCA and GGAGACCAAACUAUACAACCUACUACCACA are within error of each other in “pre-steady-state target cleavage rate” value: 0.00368 ± 0.0031 for the first, 0.00528 ± 0.0044 for the second.

GGAGUGGAUACUAUACAAGCUACUACCUCA and GGAGACCUUACUAUACAACCUAGUACGUCA are within error of each other in “pre-steady-state target cleavage rate” value: 0.008 ± 0.0032 for the first, 0.00357 ± 0.0023 for the second.

First: GGAGAGCAUAGUAUACAACCUACUACCUCA
Second: GGAGACCUAUGAUAUGUACCUACUACGCUCA
The “pre-steady-state target cleavage rate” value of the first is higher: 0.0077 ± 0.0045 for the first, < 0.0001 for the second.

GGAGAGGAUACUAUACAACGUACUACCUCA and GGAGACCUUACUAUACAACGCUACUACCUCA are within error of each other in “pre-steady-state target cleavage rate” value: 0.0053 ± 0.0021 for the first, 0.00566 ± 0.0038 for the second.

GGAGAGGACUACUAUACAACCUACUACCUCA and GGAGACGUUACUAUACAACCUACUAGCUCA are within error of each other in “pre-steady-state target cleavage rate” value: 0.00553 ± 0.0037 for the first, 0.0029 ± 0.0017 for the second.

GGAGACGAUACUAUACAACCUACUACCAGA and GGAGAGGAUACUAUACAACCUACUUCGUCA are within error of each other in “pre-steady-state target cleavage rate” value: 0.00503 ± 0.0015 for the first, 0.00697 ± 0.0031 for the second.

GGAGUGGAUACUAUACAACCUAUUACCUCA and GGAGUGGAUACAUACAACCUACUACCUCA are within error of each other in “pre-steady-state target cleavage rate” value: 0.0922 ± 0.034 for the first, 0.131 ± 0.048 for the second.

GGAGAGGAUACUAUACAAGCUACUAGCUCA and GGAGACCUAACUAUACAACGUACUUCCUCA are within error of each other in “pre-steady-state target cleavage rate” value: 0.00266 ± 0.0018 for the first, 0.00713 ± 0.0049 for the second.

First: GGAGACCUAUGAUAUGUACCAACUACCACA
Second: GGAGACCAUACUAUACAUCCUACUACCUGA
The “pre-steady-state target cleavage rate” value of the first is lower: < 0.0001 for the first, 0.00312 ± 0.0018 for the second.

GGAGACGAUACUAUACAACCUUCUUCCUCA and GGAGUGGAUACUUUACAUCCUACUACCUCA are within error of each other in “pre-steady-state target cleavage rate” value: 0.0037 ± 0.0019 for the first, 0.0043 ± 0.0029 for the second.

GGAGAGGAUACUAGACAACCUACUACCUCA and GGAGAGGAUACUAUACAACCUACUUGGUCA are within error of each other in “pre-steady-state target cleavage rate” value: 0.0121 ± 0.0055 for the first, 0.00425 ± 0.0034 for the second.

Going from GGAGUGGAUACUAUACAACCUUCUACCACA to “GGAGACCUAUGAUAUGUACCUACAUGGAGA [g8:g13:cont:t1A]”, the “pre-steady-state target cleavage rate” value falls from 0.00272 ± 0.0016 to < 0.0001.

First: GGAGAGGAUACUAUACAACCUUACUACCUCA
Second: GGAGUGGAUACUAUAGAACCUACAACCUCA
The “pre-steady-state target cleavage rate” value of the first is higher: 0.00845 ± 0.0045 for the first, 0.00234 ± 0.0015 for the second.

GGAGACCAUACUAUACAAGCCUACUACCUCA and GGAGAGGAUACUAUACAGACCUACUACCUCA are within error of each other in “pre-steady-state target cleavage rate” value: 0.00453 ± 0.0032 for the first, 0.00626 ± 0.0046 for the second.

GGAGACGAUACUAUACAACCUACUAGGUCA and GGAGUGGAUACAAUACUACCUACUACCUCA are within error of each other in “pre-steady-state target cleavage rate” value: 0.0052 ± 0.002 for the first, 0.00316 ± 0.0019 for the second.
